Compound activity deposited in PubChem BioAssay by National Center for Advancing Translational Sciences (NCATS).
Sampled rows, rich in hits. Any-hit rate of the full collection: about 4.8%.
S2 tox = viability counter-screen for ATXN expression inhibitors. S2 cells (HEK-293 line with an ATXN2-luciferase reporter) viability, CellTiter-Fluor protease fluorescence, 24 h. Potency, µM (highest dose often 56.7 µM), actives largely listed as cytotoxic. 0.49% of 400,000 active. AID 651635; further: potency means the concentration at half of the fitted maximal effect; nearly all actives have a fitted effect of over 40% in size
IL-1B inflam inh = inflammasome signaling inhibition, IL-1 beta readout; THP-1 LPS/ATP IL-1B secretion, AlphaLISA, 16 h; hits give low values; activity change, % at 57.5 µM; 4.7% of 360,000 active; AID 743279; in the data active means activity change below about -50%; inconclusive means mostly about -30% to -49%; further: on the % scale 0 is the no-effect control and ±100 the full control effect
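THP-1 cells pretreated 1 hr with compounds (up to 57.5 uM final), then stimulated with LPS (250 ng/mL final) plus ATP (1.25 mM final); secreted IL-1B measured by AlphaLISA after 16 hr, decreased signal indicating inhibition.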
USP2a block = inhibitors of human ubiquitin-specific protease USP2a | O75604 | USP2 core, Ub-CHOP2 coupled fluorogenic reporter, 485/531 | Potency, µM (titrated, usually from 38.3 µM), inactives show at the highest dose activity change, negative = inhibition, actives largely listed as inhibitors | 0.01% of 330,000 active | AID 463254;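 further: potency means the concentration at half of the fitted maximal effect; plate controls were DMSO wells for no effect and full inhibition by NEM control for full effect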
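USP2 core (10nM final) preincubated 30min RT with compound in 20mM Tris-HCl pH 8.0, 2mM CaCl2, 2mM beta-mercaptoethanol, 0.05% CHAPS; 25nM Ub-CHOP2 plus 25nM reporter substrate added, fluorescence (Ex485/Em531) read after 60min.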
ATXN2 expr inh = ATXN2 expression inhibition. HEK-293 ATXN2-luciferase reporter, luminescence, 24 h. Potency, µM (top dose mostly 57 µM), for the others: at the top dose activity change, negative = inhibition, usual class: inhibitors. 0.72% of 360,000 active. AID 1745845; further: potency means the concentration at half of the fitted maximal effect; on the % scale 0 is the no-effect control and ±100 the full control effect; nearly all actives have a fitted effect of over 55% in size
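ATXN2-luciferase reporter cells (luciferase flanked by upstream and downstream ATXN2 gene portions) were treated 24 h at 37 °C with compounds at up to 57 uM. SteadyGlo luminescence gave expression; GF-AFC fluorescence gave viability.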
USP1-UAF1 inh = USP1/UAF1 (human) deubiquitinase inhibition; O94782; AID 743255; 0.23% of 390,000 active; Potency, µM (highest dose often 57.1 µM), without a hit: at the highest dose activity change, negative = inhibition, most hits filed as inhibitors; recombinant USP1/UAF1, Ub-Rhodamine cleavage fluorescence; further: potency means the concentration at half of the fitted maximal effect; on the % scale 0 is the no-effect control and ±100 the full control effect; nearly all actives have a fitted effect of over 60% in size
Target sequence (O94782 whole entry, looked up): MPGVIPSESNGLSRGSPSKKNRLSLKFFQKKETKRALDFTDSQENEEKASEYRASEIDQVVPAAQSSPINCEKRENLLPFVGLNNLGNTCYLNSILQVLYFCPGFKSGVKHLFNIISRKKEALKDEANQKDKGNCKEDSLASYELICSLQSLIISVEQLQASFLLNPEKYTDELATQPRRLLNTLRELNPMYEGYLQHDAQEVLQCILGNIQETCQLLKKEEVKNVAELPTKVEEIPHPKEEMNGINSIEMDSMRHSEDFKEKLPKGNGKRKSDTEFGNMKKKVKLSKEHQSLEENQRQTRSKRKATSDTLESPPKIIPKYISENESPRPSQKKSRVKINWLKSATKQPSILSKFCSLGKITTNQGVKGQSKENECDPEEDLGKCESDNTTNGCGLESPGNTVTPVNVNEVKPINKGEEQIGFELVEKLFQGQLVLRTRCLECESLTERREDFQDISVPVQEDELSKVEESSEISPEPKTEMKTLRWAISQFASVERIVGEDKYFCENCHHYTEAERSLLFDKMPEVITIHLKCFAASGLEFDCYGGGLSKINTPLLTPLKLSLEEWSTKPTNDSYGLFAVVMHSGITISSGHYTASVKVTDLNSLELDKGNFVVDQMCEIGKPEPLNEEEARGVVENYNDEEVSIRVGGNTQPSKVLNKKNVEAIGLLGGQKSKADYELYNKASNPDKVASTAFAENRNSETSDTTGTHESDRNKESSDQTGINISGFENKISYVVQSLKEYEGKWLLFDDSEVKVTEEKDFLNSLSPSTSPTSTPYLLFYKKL
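USP1/UAF1 complex (1 nM) preincubated 15 min at room temperature with compound, then Ub-Rho substrate (150 nM final) added. Kinetic fluorescence at 480/540 nm over 6 reads at 60 s intervals; 50 mM HEPES pH 7.8, 0.5 mM EDTA, 0.1 mg/ml BSA, 1 mM TCEP, 0.01% Tween-20.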
Starred values were filed as active, the others as inactive; i = inactive; u = inconclusive; x = no result shown. Unless noted, the call rests on the fitted dose curve; in most records, active means well fitted curve in the direction sought with a large enough effect; inconclusive means small, poorly fitted or top-dose-only effect, or another doubt; inactive means no such curve, though single readings can be large; an effect the other way counts as inactive or inconclusive.

SMILES	S2 tox	IL-1B inflam inh	USP2a block	ATXN2 expr inh	USP1-UAF1 inh
COc1cc(/C=C/C(=O)c2ccc(C)c([N+](=O)[O-])c2)cc(OC)c1O	i	u	1%	u	-3%
CCCN=C1N(C)C[C@@H]2[C@@H]3C(=O)N(C)C(=O)[C@@H]3[C@](C)(C(=O)OC)N12	i	19	3%	8%	-18%
O=C1N/C(=N\N=C\c2ccc3ncccc3c2)SC1Cc1ccc(SC(F)F)cc1 (stereo not given)	i	17	0%	14%	-4%
COc1cccc(Nc2nc(-c3ccccc3)c3cc(C)ccc3n2)c1	x	x	x	x	-16%
O=C(Nc1ccccn1)c1cccc(S(=O)(=O)N2CCc3ccccc3C2)c1	i	-56*	1%	-5%	-10%
CCO[C@@H]1OC(C(=O)N2CCCCCCC2)=C[C@H](c2cn(C(C)=O)c3ccccc23)[C@H]1CCCO	u	-53*	4%	-10%	-14%
O=C(COC(=O)CC1CC2CCC1C2)Nc1cc([N+](=O)[O-])ccc1F (stereo not given)	i	-54*	-1%	-1%	-7%
CC[C@@]1(c2ccccc2)NC(=O)N(C)C1=O	i	x	x	7%	x
CCO[C@H]1OC(C(=O)N2CCN(Cc3ccc4c(c3)OCO4)CC2)=C[C@@H](C(C)(C)C)[C@@H]1CCCO	u	u	-1%	-21%	-26%
Cc1cnc(Nc2cccc(CN3CCOCC3)c2)nc1Nc1cccc(S(=O)(=O)NC(C)(C)C)c1	x	x	x	8%	x
C[C@@H](NC(=O)c1[nH]cnc1C(=O)Nc1cccc(Cl)c1)c1ccccc1	u	6	-2%	-16%	-29%
Clc1ccccc1N1CCN(Cc2c[nH]c3ccccc23)CC1	i	-81*	x	-23%	-11%
O=C(NCc1cccnc1)Nc1ccccc1C(F)(F)F	i	21	-3%	1%	-19%
CCn1cc([N+](=O)[O-])c(C(=O)Nc2nc3ccc(OC)cc3s2)n1	i	-59*	0%	x	-22%
COC(=O)c1cccc(NC(=O)CCNC(=O)c2ccco2)c1	i	-101*	1%	-16%	-5%
CC1=C(C(=O)OC2CCCCC2)C(c2ccc(F)cc2)NC(=O)N1 (stereo not given)	i	-53*	-1%	-16%	-31%
C=CCNC(=O)c1onc(CSc2cc(C)cc(C)c2)c1C(=O)NCC=C	i	-104*	-11%	-19%	-23%
CCOc1ccc(OCc2cccc(C(=O)Nc3ccc(CN4CCCCC4)cc3)c2)cc1	u	-100*	1%	u	-16%
OCCCNc1c2ccccc2nc2ccccc12	u	-104*	4%	u	-11%
Cc1ccc(Cl)cc1N(CC(=O)NC(C)c1ccccc1)S(C)(=O)=O (stereo not given)	i	-12	-1%	-5%	-12%
O=C(c1ccco1)N1CCN(C(=O)c2ccc(-c3cccc(C(F)(F)F)c3)o2)CC1	i	-70*	9%	7%	-23%
Cc1ccc(CCNC(=O)C2CCN(Cc3nc(-c4ccccc4C)oc3C)CC2)cc1	i	x	x	-4%	8%
CCCCC[n+]1cccc2c3ccccc3ccc21	i	-77*	1%	u	-20%
Cc1oc(-c2ccccc2NC(=O)C2CCC2)nc1CNC(=O)c1ccc2ccccc2c1	i	x	x	x	x
O=C(N/N=C/c1ccc2c(c1)OCO2)c1ccc(NS(=O)(=O)c2cccs2)cc1	i	-60*	1%	24%	-11%
SMILES	S2 tox	IL-1B inflam inh	USP2a block	ATXN2 expr inh	USP1-UAF1 inh
Cc1nnsc1S(=O)c1ccc(Cl)cc1 (stereo not given)	i	-29	6%	x	1%
COc1ccc(C(=O)NCC2Cc3cccc(-c4ccc(S(C)(=O)=O)cc4)c3O2)c(OC)n1 (stereo not given)	i	x	x	x	x
CN(C(=O)CO)c1c(I)c(C(=O)NCC(O)CO)c(I)c(C(=O)NCC(O)CO)c1I (stereo not given)	i	x	x	x	x
Cc1cc(C)cc(NC(=O)/C=C/c2ccc([N+](=O)[O-])s2)c1	i	-102*	6%	u	1%
COc1ccc(/C=C/C(=O)Nc2cccc(S(=O)(=O)N3CCOCC3)c2)cc1OC	i	10	1%	-7%	-34%
COCC(=O)Nc1cc(C(=O)N2CCN(c3ccc(Cl)cn3)CC2)c2c(c1)nc(C1CCC1)n2C	i	x	x	x	x
COc1cc(OC)c(OC)cc1CCC(C)NCCC(c1ccccc1)c1ccccc1 (stereo not given)	16µM*	-65*	2%	x	-25%
Cc1ccc(Cn2c(C(=O)O)c(CNC3CCCCCC3)c3ccc(C)cc32)cc1	i	x	x	-2%	-19%
O=C(NNC(=O)c1ccccc1OCc1ccccc1)c1ccccc1O	i	143	3%	u	-13%
O=S(=O)(Nc1cccc2cccnc12)c1ccc(S(=O)(=O)N2CCCC2)cc1	i	-71*	-11%	u	-11%
COC(=O)COc1cc(C)cc2oc(=O)c(CC(=O)OC)c(C)c12	i	-10	2%	5%	-14%
Cc1ccc(-n2c(=O)c3c(C)c(C(=O)N(C)C)sc3n(CC(=O)N(C)c3ccccc3)c2=O)cc1C	x	x	x	x	-9%
C=CCN1C(c2cccc(C(F)(F)F)c2)=CS/C1=C(/C#N)c1nnc(N2CCOCC2)n1-c1ccccc1	i	-2	4%	0%	-7%
O=C(c1ccc(-c2cccc(C(F)(F)F)c2)o1)N1CCN(c2ccccc2)CC1	i	-2	-1%	-7%	-11%
CCOC(=O)CCCc1sc(N)nc1-c1[nH]c(=O)[nH]c1C	i	-83*	1%	-15%	-9%
CCCCCCCCCCCC(=O)NC(C(=O)OCC)C(O)c1cccc([N+](=O)[O-])c1 (stereo not given)	i	-79*	-1%	-19%	-23%
COc1ccc(CCNCCC(=O)Nc2c(C)cc(C)cc2C)cc1OC	i	-64*	5%	-9%	-1%
O=C(Nc1cccc(-c2cn3ccccc3n2)c1)c1cccc(Cl)c1	x	-104*	-1%	u	-9%
CC(=O)OC1CCC2C3CCC4OC(=O)CCC4C3CCC12C (stereo not given)	i	20	x	2%	-15%
COCc1cc(CN2CCCC2)c(O)c2ncccc12	u	101	-2%	u	-13%
CCCCC[C@@H](C)N1C[C@@H](COCc2ccccc2)Oc2cc(N3CC[C@@H](N(C)C)C3)ccc2S1(=O)=O	28µM*	-89*	x	u	x
Cc1cccc(OCc2n(CC(=O)OC3CC(C)CCC3C(C)C)c3ccccc3[n+]2C)c1 (stereo not given)	x	-98*	-2%	u	-28%
COC(=O)[C@@]12CCCN1[C@H](c1ccc(-c3ccccc3)cc1)[C@@H]1C(=O)N(C)C(=O)[C@@H]12	i	29	0%	-6%	u
O=C(CSc1nnc(-c2ccc(Cl)cc2)o1)c1ccc([N+](=O)[O-])cc1	i	x	x	12%	-21%
O=C(c1n[nH]c2c1CCCC2)N1CCOc2ccc(C(O)C3CCCCC3)cc2C1 (stereo not given)	i	x	x	x	x
